The values that follow come from PubChem BioAssay (NCATS).

Each structure is given as a SMILES string. Results filed as inconclusive are left out. Active and inactive are the calls of the source. Unless noted, calls follow the shape of the dose curve; as a rule, active = well fitted curve in either direction with a large enough effect (not every such curve was filed as active); inconclusive = small, poorly fitted or top-dose-only effect, or another doubt; inactive = flat fitted curve, though single readings scatter.

Assay [1] has as its target Lysosomal acid glucosylceramidase (Homo sapiens) (UniProt P04062). The assay can be described thus: Glucocerebrosidase-p2 (AID 348; in the data active = potency below about 10 µM; also: potency is read from the fitted curve at half-maximal effect). To be noted: purified GBA, blue fluorogenic substrate, 40 min. The method in brief: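 Normal human glucocerebrosidase (0.2 nM) with blue fluorogenic substrate (80 uM final) in citrate/phosphate pH 5.9 with 10mM sodium taurocholate, 0.01% tween-20; 40 min RT, NaOH/glycine stop; fluorescence Ex 365/Em 440; AC50 from a titration from 0.6 nM upwards.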

A short description of assay [2]: AP1 Signaling Pathway (AID 357).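 Also: ME-180 reporter cells stimulated with EGF at its EC50 level; % is scaled to controls: 0 for no effect and ±100 for the full control effect.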 To be noted: ME-180 AP-1-bla reporter, EGF-induced, beta-lactamase ratio, 5 h; at 7.69 µM (top of the series) unless noted. The method in brief:
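Beta-lactamase reporter under AP-1 response element, ME-180 background. Stimulus: EC50 EGF. Compound exposure 5 h, 37 °C. Detection: CCF4, 2.5 h RT, 460/530 nm. Values: AC50 from titration.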

Assay [3] has as its target Cytochrome P450 1A2 (Homo sapiens) (UniProt P05177). The assay can be described thus: p450-cyp1a2 (AID 410; calls by dose curve; also: potency is read from the fitted curve at half-maximal effect;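 as to activity change, negative = inhibition: -100% = full effect of reference inhibitor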). The settings on record: recombinant CYP1A2, luciferin-ME demethylation, luminescence; series mostly up to 57 µM. The method, boiled down:
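O-Demethylation of luciferin 6' methyl ether by human CYP1A2 is monitored as luciferase luminescence. Substrate sits at Km (100uM); enzyme is 20nM. Values are scaled to 57 uM furafylline as maximal inhibition.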

Assay [4] is described as follows: NFAT Signaling Pathway (AID 444).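 Also: carbachol stimulus at about its EC50 of 1 µM final; % is scaled to controls: 0 for no effect and ±100 for the full control effect.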 The settings on record: Jurkat NFAT-bla M1, carbachol, beta-lactamase ratio, 5 h; at 7.69 µM (top of the series) unless noted. The method, boiled down: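 Jurkat cells with NFAT-driven β-lactamase reporter and co-expressed M1 receptor, stimulated with carbachol (final 1 uM, ~EC50), compound titration, 5 h at 37 °C. CCF4 loaded 1 h at RT; 460/530 nm ratio gave %activity and AC50.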

Assay [5] is described as follows: Stat Signaling Pathway (AID 446).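 Also: ME-180 cervical cancer cells given 40 pM IL-6 alongside compound; SIE-controlled beta-lactamase reporter measured as 460/530 nm FRET emission ratio; % is scaled to controls: 0 for no effect and ±100 for the full control effect.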 To be noted: ME-180 SIE beta-lactamase reporter, IL-6 stimulated, 5 h; at 7.69 µM (top of the series) unless noted. The method in brief:
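FRET read-out (405 nm excitation, 460/530 nm emission) of a beta-lactamase reporter under a STAT-inducible element in ME-180 cervical carcinoma cells. Cells with compound receive 40 pM IL-6 for 5 h. Values are normalised to AC90 stimulation and AC90 JAK-inhibitor controls.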

Assay [6] addresses Glucocorticoid receptor (Homo sapiens) (UniProt P04150). The assay can be described thus: GR-EFC Redistribution (AID 451; calls by dose curve; also: potency is read from the fitted curve at half-maximal effect). To be noted: CHO-K1 GR-EFC translocation, beta-gal luminescence, 2 h. The method in brief:
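CHO-K1 cells expressing nuclear EA and GR-ED fragments of b-gal; compounds titrated up to 46 uM final, 2 h at 37 C. GR nuclear translocation read as complemented b-gal luminescence after 1 h RT detection.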

Assay [7] deals with Mitogen-activated protein kinase 10 (Mus musculus) (UniProt Q61831). The assay is described as follows: JNK3 AlphaScreen Assay (AID 530).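 Also: kinase came from lysate of stimulated human HepG2 cells; signal reports phosphorylation of biotinylated GST-cJun 1-79 at Ser73 with 10 µM ATP; % is scaled to controls: 0 for no effect and ±100 for the full control effect.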 The settings on record: JNK3 lysate, c-Jun phosphorylation; series mostly up to 57.1 µM. The method, boiled down:
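Activity was read by AlphaScreen after JNK3-containing HepG2 lysate (cytokine pre-activated) phosphorylated biotinylated GST-cJun with 10 uM ATP at room temperature. Phospho-Ser73 cJun antibody with Protein-A acceptor beads provided detection.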

For assay [8], the target named is 3',5'-cyclic-AMP phosphodiesterase 4B (Homo sapiens) (UniProt Q07343). The assay can be described thus: qHTS Assay for Inhibitors of PDE-IV (AID 607; active = well fitted activation curve with a large enough effect in the main read-out, with a control signal flat, not every such curve was filed as active; also: % of control where 0% means no effect). To be noted: HEK293 ACTOne CNG channel cells, membrane potential fluorescence; series mostly up to 22.9 µM. The method in brief:
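Cell-based read-out of cAMP via a modified cyclic nucleotide-gated channel and membrane potential dye (535/590 nm) in HEK293 cells expressing PDE4 endogenously. Compounds tested up to 22.9 uM final; 100 uM RO 20-1724 reference.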
(In general: Quantitative high-throughput screening tests each substance at several concentrations.)

Assay [9] deals with Cytochrome P450 3A4 (Homo sapiens) (UniProt P08684). The assay can be described thus: qHTS Assay for Activators of Cytochrome P450 3A4 (AID 885; active = well fitted curve in the direction sought with a large enough effect; an effect the other way counts as inactive or inconclusive; also: nearly all actives have a fitted effect of over 65% in size; also: potency is read from the fitted curve at half-maximal effect). The settings on record: recombinant CYP3A4, Luciferin-PPXE luminescence, 60 min; series mostly up to 57.1 µM. The method, boiled down: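 Luminescent readout of luciferin formed from 25 uM Luciferin-PPXE (KM level) by 20 nM CYP3A4 in 200 mM KPO4, with 60 min NADPH-driven reaction at room temperature after 10 min compound exposure. Ketoconazole (57 uM) defined 100% inhibition.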
Chain of Cytochrome P450 3A4 (Homo sapiens) (P08684 whole entry, looked up): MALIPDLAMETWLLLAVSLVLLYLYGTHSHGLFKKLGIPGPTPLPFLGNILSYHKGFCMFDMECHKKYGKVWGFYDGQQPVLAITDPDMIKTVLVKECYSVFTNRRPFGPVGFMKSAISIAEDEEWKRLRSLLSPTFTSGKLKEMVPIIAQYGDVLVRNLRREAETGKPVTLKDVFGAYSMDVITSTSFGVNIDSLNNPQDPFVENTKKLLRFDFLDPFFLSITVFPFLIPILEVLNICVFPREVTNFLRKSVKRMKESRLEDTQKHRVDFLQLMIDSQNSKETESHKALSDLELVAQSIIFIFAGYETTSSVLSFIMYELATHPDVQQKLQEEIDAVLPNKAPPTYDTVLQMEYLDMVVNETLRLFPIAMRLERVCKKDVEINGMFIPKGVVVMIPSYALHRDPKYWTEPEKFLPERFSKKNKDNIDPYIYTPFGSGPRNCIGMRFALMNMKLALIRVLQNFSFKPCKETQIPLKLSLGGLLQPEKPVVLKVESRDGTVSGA

A short description of assay [10]: qHTS Assay for Lipid Storage Modulators (AID 1519; calls by dose curve). The settings on record: Drosophila S3 cells, BODIPY lipid droplet/cell ratio, laser cytometry, cells loaded with oleic acid; for activity change, negative = inhibition: at 57.5 µM (top of the series). The method in brief: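 Cells seeded at 5,000 per well were treated with compounds over a concentration series and loaded with oleic acid (400 uM, as added). Lipid droplet fluorescence (488 nm excitation, 500-530 nm channel) was read by laser-scanning cytometry and normalized to 20 uM Triacsin C.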

Assay [11] can be described thus: Primary qHTS for small molecule stabilizers of the endoplasmic reticulum resident proteome: Secreted ER Calcium Modulated Protein (SERCaMP) assay (AID 1508630; active = well fitted curve in the direction sought with a large enough effect; an effect the other way counts as inactive or inconclusive; also: % is scaled to controls: 0 for no effect and ±100 for the full control effect). To be noted: SH-SY5Y GLuc-SERCaMP (Gaussia luciferase released on ER calcium loss) secretion, thapsigargin, luminescence; series mostly up to 38.4 µM. The method in brief: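 The SH-SY5Y reporter protocol was run at 3 concentrations up to 38.3 uM (primary) or 11 concentrations (follow-up): 16 h compound, 100 nM thapsigargin for 4 h, then extracellular luciferase luminescence.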

In assay [12] the target is Cytochrome P450 3A4 (Homo sapiens) (UniProt P08684). The assay can be described thus: qHTS Assay for Inhibitors and Substrates of Cytochrome P450 3A4 (AID 884; active = well fitted curve in the direction sought with a large enough effect; an effect the other way counts as inactive or inconclusive; also: nearly all actives have a fitted effect of over 50% in size; also: potency is read from the fitted curve at half-maximal effect). To be noted: recombinant CYP3A4, Luciferin-PPXE luminescence; series mostly up to 57.1 µM. The method in brief: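 Luminescent readout of luciferin produced by CYP3A4 (20 nM) dealkylation of Luciferin-PPXE, 25 uM (its KM). NADPH-driven reaction ran 60 min at RT after 10 min compound preincubation; data scaled to 57 uM ketoconazole as 100% inhibition.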

Assay [13] deals with Cytochrome P450 2C19 (Homo sapiens) (UniProt P33261). The assay is described as follows: qHTS Assay for Inhibitors and Substrates of Cytochrome P450 2C19 (AID 899; active = well fitted curve in the direction sought with a large enough effect; an effect the other way counts as inactive or inconclusive; also: potency is read from the fitted curve at half-maximal effect; nearly all actives have a fitted effect of over 60% in size). To be noted: recombinant CYP2C19, luciferin-H EGE luminescence; series mostly up to 57.1 µM. The method, boiled down: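 Luminescent read-out of luciferin formed from Luciferin-H EGE (10uM, equal to KM). Enzyme 5nM in 50mM KPO4; compound added, 10 min at 37C, then NADPH regenerating system for 60 min at 37C. Full inhibition defined by 57uM ketoconazole.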
Chain of Cytochrome P450 2C19 (Homo sapiens) (P33261 whole entry, looked up): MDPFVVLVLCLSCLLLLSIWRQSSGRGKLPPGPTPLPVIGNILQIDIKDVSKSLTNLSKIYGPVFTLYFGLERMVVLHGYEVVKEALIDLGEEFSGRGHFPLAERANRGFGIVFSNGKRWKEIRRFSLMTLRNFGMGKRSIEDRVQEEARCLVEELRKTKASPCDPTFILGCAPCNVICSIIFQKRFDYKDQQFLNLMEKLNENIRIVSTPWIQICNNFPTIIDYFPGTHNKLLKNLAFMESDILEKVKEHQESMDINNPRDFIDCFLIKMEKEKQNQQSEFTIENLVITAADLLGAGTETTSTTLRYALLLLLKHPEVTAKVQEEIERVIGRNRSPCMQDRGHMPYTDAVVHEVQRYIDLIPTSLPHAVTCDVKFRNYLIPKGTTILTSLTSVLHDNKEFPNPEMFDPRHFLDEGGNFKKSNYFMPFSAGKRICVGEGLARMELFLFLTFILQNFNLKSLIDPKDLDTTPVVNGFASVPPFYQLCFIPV

A short description of assay [14]: qHTS Assay for Identification of Small Molecule Agonists for Hypoxia Response Element Signaling Pathway (AID 914; active = well fitted activation curve with a large enough effect in the signal ratio, with a control signal flat, not every such curve was filed as active; the % refers to the signal ratio; also: % of control where 0% means no effect). To be noted: ME-180 (cervical carcinoma) HRE-bla reporter, beta-lactamase ratio, CoCl2, 17 h; activation: stronger effect = higher value. The method in brief: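 Read-out: CCF4 FRET ratio of 460nm to 530nm emission (excitation 405nm) after 2.5 hours at room temperature, taken from HRE-bla ME-180 cells that had been exposed to compound and EC50 CoCl2 for 17 hours.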

Setting [15] is: measured here: cell count channel max response.
[16] abbreviates: measured here: lipid channel max response.

Chain of 3',5'-cyclic-AMP phosphodiesterase 4B (Homo sapiens) (Q07343 whole entry, looked up): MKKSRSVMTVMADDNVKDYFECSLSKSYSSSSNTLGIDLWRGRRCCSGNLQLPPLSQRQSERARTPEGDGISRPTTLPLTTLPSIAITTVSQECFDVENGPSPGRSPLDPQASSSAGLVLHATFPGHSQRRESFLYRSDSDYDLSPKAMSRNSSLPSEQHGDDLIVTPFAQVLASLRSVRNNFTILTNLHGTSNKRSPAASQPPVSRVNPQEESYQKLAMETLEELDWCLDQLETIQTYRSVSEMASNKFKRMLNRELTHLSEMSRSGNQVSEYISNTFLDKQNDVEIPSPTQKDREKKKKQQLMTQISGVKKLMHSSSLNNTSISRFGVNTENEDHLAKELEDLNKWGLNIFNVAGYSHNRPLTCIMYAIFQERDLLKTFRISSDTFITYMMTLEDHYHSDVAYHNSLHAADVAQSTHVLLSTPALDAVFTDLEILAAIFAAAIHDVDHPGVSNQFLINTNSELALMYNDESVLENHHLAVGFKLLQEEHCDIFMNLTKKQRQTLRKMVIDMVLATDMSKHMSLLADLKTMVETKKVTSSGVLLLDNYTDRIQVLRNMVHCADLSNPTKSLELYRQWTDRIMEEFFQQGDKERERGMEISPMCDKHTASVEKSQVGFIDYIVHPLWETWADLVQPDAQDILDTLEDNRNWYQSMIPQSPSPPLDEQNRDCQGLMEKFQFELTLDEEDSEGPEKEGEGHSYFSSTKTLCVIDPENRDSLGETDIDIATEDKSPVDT
Chain of Glucocorticoid receptor (Homo sapiens) (P04150 whole entry, looked up, the tested form may be a part): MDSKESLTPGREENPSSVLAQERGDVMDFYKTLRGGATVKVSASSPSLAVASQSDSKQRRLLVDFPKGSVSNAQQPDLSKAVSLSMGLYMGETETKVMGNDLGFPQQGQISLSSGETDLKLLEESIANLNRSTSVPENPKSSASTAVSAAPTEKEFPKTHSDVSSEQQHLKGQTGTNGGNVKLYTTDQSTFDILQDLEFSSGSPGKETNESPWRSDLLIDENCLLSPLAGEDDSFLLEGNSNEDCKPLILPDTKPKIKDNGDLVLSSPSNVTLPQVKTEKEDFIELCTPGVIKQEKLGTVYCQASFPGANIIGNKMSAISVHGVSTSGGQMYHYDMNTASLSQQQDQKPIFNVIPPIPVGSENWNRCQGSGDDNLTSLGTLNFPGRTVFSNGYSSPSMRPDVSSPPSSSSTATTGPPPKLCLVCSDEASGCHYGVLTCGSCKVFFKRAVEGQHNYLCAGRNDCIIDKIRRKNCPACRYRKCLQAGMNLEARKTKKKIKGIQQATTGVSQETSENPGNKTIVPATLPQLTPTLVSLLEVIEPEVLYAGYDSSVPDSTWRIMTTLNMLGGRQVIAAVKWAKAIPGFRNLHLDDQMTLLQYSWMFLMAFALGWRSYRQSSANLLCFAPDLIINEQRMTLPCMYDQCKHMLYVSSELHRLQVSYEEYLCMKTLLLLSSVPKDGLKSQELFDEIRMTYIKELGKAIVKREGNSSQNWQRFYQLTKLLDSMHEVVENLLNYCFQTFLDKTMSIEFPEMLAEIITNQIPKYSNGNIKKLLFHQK
Chain of Lysosomal acid glucosylceramidase (Homo sapiens) (P04062 whole entry, looked up): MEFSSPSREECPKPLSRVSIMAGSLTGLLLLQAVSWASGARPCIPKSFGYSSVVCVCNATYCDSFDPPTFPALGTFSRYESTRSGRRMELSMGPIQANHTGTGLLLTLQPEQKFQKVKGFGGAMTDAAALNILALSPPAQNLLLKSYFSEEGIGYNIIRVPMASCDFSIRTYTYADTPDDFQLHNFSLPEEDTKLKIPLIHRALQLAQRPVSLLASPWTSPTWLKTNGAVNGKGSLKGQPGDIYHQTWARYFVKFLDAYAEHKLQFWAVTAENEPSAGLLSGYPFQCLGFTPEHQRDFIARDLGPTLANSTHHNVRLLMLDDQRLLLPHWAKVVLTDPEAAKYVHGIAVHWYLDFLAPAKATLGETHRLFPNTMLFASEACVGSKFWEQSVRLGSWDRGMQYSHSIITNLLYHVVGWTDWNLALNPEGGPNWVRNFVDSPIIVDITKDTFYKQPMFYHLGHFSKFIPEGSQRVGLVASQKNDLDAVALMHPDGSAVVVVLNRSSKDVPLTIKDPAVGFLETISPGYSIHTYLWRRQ
Chain of Cytochrome P450 1A2 (Homo sapiens) (P05177 whole entry, looked up): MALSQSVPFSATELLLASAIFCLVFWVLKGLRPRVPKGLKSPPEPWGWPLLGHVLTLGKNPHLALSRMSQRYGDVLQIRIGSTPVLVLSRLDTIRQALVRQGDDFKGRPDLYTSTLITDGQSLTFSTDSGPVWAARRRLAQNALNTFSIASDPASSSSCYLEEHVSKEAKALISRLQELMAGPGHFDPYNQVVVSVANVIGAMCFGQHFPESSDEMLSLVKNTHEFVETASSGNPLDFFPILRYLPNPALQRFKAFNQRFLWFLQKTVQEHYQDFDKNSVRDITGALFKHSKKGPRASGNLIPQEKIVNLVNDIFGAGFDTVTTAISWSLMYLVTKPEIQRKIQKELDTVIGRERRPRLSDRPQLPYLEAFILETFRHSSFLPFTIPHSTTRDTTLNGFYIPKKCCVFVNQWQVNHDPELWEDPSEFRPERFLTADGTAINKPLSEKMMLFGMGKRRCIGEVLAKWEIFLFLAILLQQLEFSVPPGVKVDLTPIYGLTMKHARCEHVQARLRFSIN

On to `COc1ccc(NC(=O)N2CCCC3(CCN(C(=O)c4c(C)noc4C)CC3)C2)cc1`, for which the values for the Potency in assay [1] and in assay [6] were > 11.4 µM (inactive) and > 46 µM (inactive), respectively. The activity change, negative = inhibition in assay [2] was -6.4% (inactive); in [4], 7.7% (inactive); in assay [10] it was 3.9% (inactive). In addition, the Potency result in assay [3], in [8], in assay [9] and in [11] was “inactive” each time. Moreover, the activity, negative = inhibition in [5] is -0.272% (inactive). Besides, the compound was classed as inactive in assay [7]. Further, the values for the max response in assay [10] (setting [15]) and in assay [10] (setting [16]) were 14.4% and 18.8%, respectively.
With `O=C(c1ccncc1)N1CCC[C@@]2(CCN(c3ccccn3)C2)C1`, the Potency is > 11.4 µM (inactive) in [1]; 20 µM (active) in assay [3]; > 46 µM (inactive) in assay [6]; 7.94 µM (active) in assay [12]; 6.31 µM (active) in assay [13]. In addition, the figures for the activity change, negative = inhibition in [2], in [4] and in [10] were -20.6% (inactive), 6.17% (inactive) and 4.35% (inactive), respectively. In [5], the activity, negative = inhibition is -0.0595% (inactive). Further, the result in assay [7] was inactive. Moreover, the Potency result in assay [8], in assay [9] and in assay [11] was “inactive” in each case. The max response turned out to be 14.4% in assay [10] (setting [15]) and 22.3% in assay [10] (setting [16]).
`O=C(c1cc(C(F)(F)F)cc(C(F)(F)F)c1)N1CCC2(CC1)CN(c1ccccc1)C2`: the Potency was > 11.4 µM (inactive) in assay [1], > 46 µM (inactive) in [6] and 3.98 µM (active) in assay [9]. Besides, the activity change, negative = inhibition in assay [2] is 29.9% (inactive); in [4], -25.4% (inactive); in assay [10] it was -8.64% (inactive). Also, the Potency entry in [3], in assay [8], in assay [12] and in [11] was “inactive” in each case. In [5], the activity, negative = inhibition was 2.58% (inactive). In addition, in assay [7], the result was inactive. The max response in [10] (setting [15]) was 5.35%; in assay [10] (setting [16]), -1.3%.
With `CC(=O)N1CCC[C@@]2(CCN(Cc3ccccc3)C2)C1`, the figures for the Potency in assay [1] and in assay [6] were > 11.4 µM (inactive) and > 46 µM (inactive), respectively. Besides, the activity change, negative = inhibition in [2] is -2.69% (inactive); in assay [4] it was 17.1% (inactive); in [10], 6.41% (inactive). Further, the Potency result in assay [3], in assay [8], in [9] and in assay [11] was “inactive” throughout. Besides, the activity, negative = inhibition in assay [5] is -3.06% (inactive). Besides, the call in assay [7] was inactive. In addition, the max response stood at 8.55% in [10] (setting [15]) and 16.4% in [10] (setting [16]).
Turning to `COC(=O)N1CCC2(CC1)CCN(c1ccccc1)CC2`, the results for the Potency in assay [1] and in [6] were > 11.4 µM (inactive) and > 46 µM (inactive), respectively. Further, the activity change, negative = inhibition is 8.46% (inactive) in assay [2], 7.28% (inactive) in [4] and 0.493% (inactive) in assay [10]. The Potency entry in assay [3], in assay [8], in [12] and in assay [11] was “inactive” in each case. For the same compound, the activity, negative = inhibition in [5] is 7.52% (inactive). For the same compound, the call in [7] was inactive. In [14], the activation was 0.0011% (inactive). Besides, the max response in assay [10] (setting [15]) was found to be 3.31%; in [10] (setting [16]), 7.38%.
